Source: PubChem BioAssay
Most compounds without a hit are left out; they make up all but 0.86% or so of the library.
NOD2 RIPK2 PPI: NOD2-RIPK2 protein interaction inhibition. O43353. CHO BLA complementation NOD2-RIPK2, CCF4 ratio. inhibition, % at 4.98 µM. actives 0.38% (n = 360,000); in the data active = inhibition above about 21%
Target sequence (O43353 whole entry, looked up): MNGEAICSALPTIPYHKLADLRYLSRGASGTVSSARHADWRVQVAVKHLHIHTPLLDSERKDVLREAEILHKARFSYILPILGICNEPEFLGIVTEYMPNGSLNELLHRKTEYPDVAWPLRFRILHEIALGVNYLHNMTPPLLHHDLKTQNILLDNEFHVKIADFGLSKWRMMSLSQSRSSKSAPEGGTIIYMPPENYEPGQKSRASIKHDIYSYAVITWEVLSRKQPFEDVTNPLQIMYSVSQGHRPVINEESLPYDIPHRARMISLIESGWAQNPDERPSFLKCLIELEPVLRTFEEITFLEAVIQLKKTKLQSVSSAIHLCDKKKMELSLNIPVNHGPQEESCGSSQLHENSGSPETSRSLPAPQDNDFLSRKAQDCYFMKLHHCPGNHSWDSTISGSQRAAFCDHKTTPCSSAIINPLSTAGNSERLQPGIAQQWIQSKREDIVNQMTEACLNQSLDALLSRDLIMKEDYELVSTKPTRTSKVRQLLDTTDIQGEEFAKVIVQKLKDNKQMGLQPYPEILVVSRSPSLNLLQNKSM
IDE cell activ: IDE (human) activation, cell-based; actives 0.073% (n = 340,000); HEK cells, FAbeta-B cleavage, fluorescence polarization; 0% vehicle, 100% cell-free pure enzyme wells; activation, % at 5.96 µM;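 active = activation above the mean of all tested compounds plus 3 SD, set per screening campaign, cut at about 17% in these data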
TLR9-MyD88 inh: blocks human TLR9 binding to MyD88. CHO BLA complementation TLR9-MyD88, CCF4 FRET ratio. inhibition, % at 4.98 µM. actives 0.21% (n = 340,000);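 active = inhibition above the mean over all tested compounds plus 3 SD, cut at about 21% in these data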
IDE inh: inhibitors of human insulin-degrading enzyme in cells; HEK cells, FAbetaB cleavage, fluorescence polarization; actives 0.41% (n = 320,000); AID 434962; inhibition, % at 5.59 µM;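 active = percent inhibition above the average of all tested compounds plus 3 SD, set per screening campaign, cut at about 16% in these data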;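 note: IDE supplied by intact live HEK cells; FP after avidin binding of uncleaved biotin substrate so inhibition keeps polarization high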
TLR4 MyD88 comp: blocks binding of human TLR4 to MyD88; O00206+Q99836; HeLa CL3-4 TLR4/MyD88 BLA complementation, FRET ratio; inhibition, % at 8.4 µM; actives 0.18% (n = 200,000); in the data active = inhibition above about 25%
Numbers stand for hits; 0 = inactive; - = not tested or not shown.

SMILES | NOD2 RIPK2 PPI | IDE cell activ | TLR9-MyD88 inh | IDE inh | TLR4 MyD88 comp
CC(=O)NC1=NC(=O)/C(=C/c2cn(C(C)=O)nc2-c2ccccc2)S1 | 0 | 0 | 0 | 20 | 0
CCN(CC)c1ccc2c(C)c(Cl)c(=O)oc2c1 | 0 | 0 | 0 | 0 | 0
CCCOc1ncnc2c1[nH]c1ccc(C)cc12 | - | - | - | 37 | -
COc1ccc(C#Cc2cnc3c(c2)C(=O)N([C@H](C)CO)C[C@H](C)[C@@H](CN(C)C(=O)Nc2cccc(OC)c2)O3)cc1 | 0 | - | 0 | - | -
CCCc1[nH]n(-c2ccc(F)cc2)c(=O)c1C=NCC1CCCO1 (stereo not drawn) | 0 | 0 | 0 | 0 | 0
Cc1ccc(NC(=S)Nc2ccc3nc(-c4ccccn4)c(-c4ccccn4)nc3c2)cc1C | 32 | 0 | 0 | 0 | 0
COc1ccc2c(c1)c(C(=O)N/N=C/c1cccc(Br)c1)c(C)n2C | 0 | 0 | 0 | 18 | -
COc1cc2ncnc(NCc3ccccc3F)c2cc1OC | 0 | 0 | 0 | 0 | -
C#CCOCCOCCOCCNc1nc(N2CCN(C(=O)CCCCCCCCCCNC(=O)[C@@H](CCSC)n3cc(CCO)nn3)CC2)nc(N2CCN(C(=O)CCCCCCCCCCNC(=O)[C@H](CCSC)n3cc(CCO)nn3)CC2)n1 | 0 | 0 | 0 | 0 | -
O=C(CSc1cccc(C(F)(F)F)c1)Nc1ccc(Cl)cc1Cl | 0 | 0 | 0 | 0 | 0
O=C(NCc1cccnc1)c1cccc(S(=O)(=O)N2CCCC2)c1 | 0 | 0 | 0 | 0 | -
CC[C@@H](C)[C@H](CNC)NC[C@@H](Cc1cccc2ccccc12)NCCc1cccc(C(F)(F)F)c1 | 0 | 29 | 0 | 0 | -
COc1ccccc1C(=O)NCCC(=O)NCC(C)(C)N1CCOCC1 | 0 | 0 | 0 | 0 | -
OC(CNCCC1C=Nc2ccccc21)Cn1c2ccc(Cl)cc2c2cc(Cl)ccc21 (stereo not drawn) | 0 | 19 | 0 | 0 | 0
O=C(Nc1ccc2c(c1)OCO2)C1CC(=O)N(c2ccccc2)C1 (stereo not drawn) | 0 | 0 | 0 | 0 | -
O=C1c2cccc3c(N4CCCCC4)ccc(c23)C(=O)N1c1ccc(Cl)cn1 | - | - | - | - | 28
C#CCOCCOCCOCCNc1nc(N2CCN(C(=O)CCCCCCCCCCNC(=O)[C@H](CO)n3cc(CCCSC)nn3)CC2)nc(N2CCN(C(=O)CCCCCCCCCCNC(=O)[C@H](CCCCN)n3cc(CCO)nn3)CC2)n1 | 0 | 22 | 0 | 0 | -
CC(CN1C(C)CCCC1C)OC(=O)c1cccc(F)c1 (stereo not drawn) | 0 | 0 | 0 | 0 | -
CC(C)(O)C#Cc1ccccc1C(=O)NC(CC(N)=O)C(=O)O (stereo not drawn) | 0 | 18 | 0 | 0 | 0
COc1ccc(NC(=O)C(c2ccccc2)n2c(=O)c(-c3ccco3)nc3ccccc32)cc1 (stereo not drawn) | 0 | - | - | - | -
COc1cc(/C=C(\C#N)c2nc3c(s2)CCCC3)ccc1O | - | - | - | 146 | 0
O=C(NCCSc1ccc(Br)cc1)c1ccc2nc[nH]c2c1 | 0 | 20 | 0 | 0 | -
O=C1C2C3C=CC(CO)(O3)C2C(=O)N1c1ccccc1-c1ccccc1 (stereo not drawn) | 81 | 0 | 0 | 0 | 0
CCCCCCCCCn1c2c(c(=N)c3c1CCC3)CCC2 | 0 | 0 | 0 | 0 | 0
CC(CCC(C)C(C)(C)C)[C@@H]1CC[C@H]2C3C[C@H](OS(O)(=S)=S)[C@H]4C[C@H](OS(O)(=S)=S)[C@@H](OS(O)(=S)=S)C[C@]4(C)[C@H]3CC[C@]12C (stereo partly drawn) (tested in a mixture with another compound) | 24 | 0 | 0 | 0 | -
SMILES | NOD2 RIPK2 PPI | IDE cell activ | TLR9-MyD88 inh | IDE inh | TLR4 MyD88 comp
O=S1(=O)N=C(N2CCOCC2)c2ccccc21 | 0 | 0 | 0 | 0 | 0
O=S(=O)(c1ccc2nc(-c3ccccc3)[nH]c2c1)N1CCN(c2cccc(Cl)c2)CC1 | 0 | 0 | 0 | 0 | 0
CCOc1ccc(C(=O)C(CCC(CN(C)C)C(=O)c2ccc(OCC)cc2)CN(C)C)cc1 (stereo not drawn) | 40 | 0 | 0 | - | 0
COc1ccc(/C=N/NC(=O)c2cccnc2)cc1COc1ccc([N+](=O)[O-])c(C)c1 | 0 | - | - | 0 | -
COc1ccccc1N1CCN(S(=O)(=O)c2ccc3nc(-c4ccccc4)[nH]c3c2)CC1 | 0 | 0 | 0 | 32 | 0
CN(C)CC(CCC(CN(C)C)C(=O)c1ccccc1)C(=O)c1ccccc1 (stereo not drawn) | 60 | 0 | 0 | - | -
CCc1cc(Cn2nc(C(=O)O)cc2-c2ccccc2)on1 | 0 | 19 | 0 | 0 | -
Cc1noc(C(=O)NCc2ccccc2)c1Cl | 0 | 0 | 0 | 0 | 0
NNC(=O)c1sc(-c2ccccc2)cc1N | 0 | 0 | 0 | 0 | 0
COc1ccc2ccccc2c1/C=N/NC(=O)c1cccc(Br)c1 | 0 | 0 | 0 | 0 | 0
Cc1[nH]c2ccccc2c1/C=N/NC(=O)c1ccccc1 | 0 | 0 | 0 | 0 | -
COC(=O)CCCC1=CC2=CC(=O)C(C)(OC(=O)c3cnc4ccccc4n3)C(=O)C2=CO1 (stereo not drawn) | - | - | - | 0 | -
OC(CN1CCNCC1)Cn1ccc2ccccc21 (stereo not drawn) | - | - | - | 18 | -
O=C(O)c1ccccc1Nc1ccc([N+](=O)[O-])cc1 | 0 | 28 | 0 | 0 | 0
CCOc1ccc(C(=O)NC(Cc2ccccc2)C(=O)OC)cc1 (stereo not drawn) | 0 | 0 | 0 | 0 | 0
CC[n+]1ccccc1/C=C/c1ccc(N(C)C)cc1 | 0 | 0 | 0 | - | 0
c1ccc(-[n+]2nc(Nc3cccc4ccccc34)sc2-c2c3ccccc3cc3ccccc23)cc1 | 51 | 0 | 44 | 0 | -
COc1ccc(NC(=O)CCCC(=O)c2ccccc2)cc1OC | 0 | 0 | 0 | 0 | -
CN1CCN(CCCNC(=O)C2CCN(c3nnc(-n4cccc4)s3)CC2)CC1 | 0 | 0 | 0 | 0 | 0
CNC[C@@H]1Oc2ccc(NS(=O)(=O)c3ccc(OC)cc3)cc2CC(=O)N([C@H](C)CO)C[C@@H]1C | 0 | 22 | 0 | 0 | -
CCN(CC)c1ccc(/C=N/N=C(N)N)c(O)c1 | 0 | 18 | 0 | 0 | 0
CCCN1C=CC(=C/C=C(\C#N)C(=O)OCC)C=C1 | - | - | - | 101 | 0
Cc1cccc(C(=O)NCCN2CCOCC2)c1[N+](=O)[O-] | 0 | 28 | 0 | 0 | 0
CCOC(=O)c1sc(NC(=O)c2ccc(Br)o2)cc1C | 0 | 0 | 0 | 0 | 0
FC(F)(F)c1cc(CCN2CCNC[C@H]2Cc2cccc3ccccc23)cc(C(F)(F)F)c1 | 0 | 20 | 0 | 0 | -
SMILES | NOD2 RIPK2 PPI | IDE cell activ | TLR9-MyD88 inh | IDE inh | TLR4 MyD88 comp
COc1cccc2cc(-c3ccnc(=S)[nH]3)oc12 | - | - | - | 39 | 0
NC(=O)Cn1cc(/C=N\NS(=O)(=O)c2ccc(Cl)cc2)c2ccccc21 | 0 | 24 | 0 | 0 | -
CC(NC(=O)OC(C)(C)C)C(=O)Oc1cc2oc(=O)cc(-c3ccccc3)c2cc1Cl (stereo not drawn) | 39 | 0 | 31 | 0 | 0
Cc1ccc(NC(=O)C2C3C=CC4(CN(Cc5cccnc5)C(=O)C24)O3)cc1 (stereo not drawn) | 0 | 18 | 0 | 0 | 0
COc1ccc(N=C2S/C(=C\c3ccc(N4CCOCC4)o3)C(=O)N2CCc2c[nH]c3ccccc23)cc1 | 33 | 0 | 0 | 0 | 0
COc1ccc(CNc2ncnc3c2[nH]c2ccccc23)cc1 | 0 | - | - | 60 | -
C#CCOCCOCCOCCNc1nc(N2CCN(C(=O)CCCCCCCCCCNC(=O)Cn3cc(CCCCCN)nn3)CC2)nc(N2CCN(C(=O)CCCCCCCCCCNC(=O)[C@@H](CCSC)n3cc(CCO)nn3)CC2)n1 | 0 | 31 | 0 | 0 | -
C#CCOCCOCCOCCNc1nc(N2CCN(C(=O)CCCCCCCCCCNC(=O)Cn3cc(C[C@@H](C)O)nn3)CC2)nc(N2CCN(C(=O)CCCCCCCCCCNC(=O)[C@H](CCCN=C(N)N)n3cc(C[C@@H](C)CC)nn3)CC2)n1 | 24 | 35 | 0 | 0 | -
COc1ccc2c(c1)C(=O)C(=O)N2 | 0 | 0 | 0 | 0 | 0
N#C/C(=C/c1ccc(-c2cc(C(=O)O)cc(C(=O)O)c2)o1)c1nc2ccccc2s1 | - | - | - | 27 | 0
